Abeta rescue: restores growth of yeast expressing A-beta42 peptide; yeast expressing A-beta42, growth rescue, OD600, 48 h; response scale: 0% DMSO, 100% iron-clioquinol control; Potency, µM (highest dose often 46.1 µM), actives largely listed as activators; hit rate 0.063% among 410,000; AID 1347071; further: nearly all actives have a fitted effect of over 55% in size
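Yeast A-beta toxicity model in growth medium with pinned compounds, 48 h at 30 C; growth read as absorbance at 600 nm. Normalized to FeCl3/clioquinol equimolar mix (positive) and DMSO (negative).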
Mito fusion yeast: blocks mitochondrial division or promotes mitochondrial fusion | S. cerevisiae fusion-defective mutant growth rescue, CellTiterGlo 48 h | Potency, µM (top dose mostly 46.1 µM), inactives show top-dose growth rescue (activation), actives largely listed as activators | hit rate 0.23% among 320,000 | AID 485298; further: % of control where 0% means no effect; nearly all actives have a fitted effect of over 45% in size
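Yeast fusion mutant, YPEG (non-fermentable carbon), compound, 48 h at 37C non-permissive; CellTiterGlo added, 10 min RT, luminescence read. Rescued growth = division inhibition.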
A-T KAP1 phos: candidate therapy for ataxia-telangiectasia | F2112 A-T fibroblasts, KAP-1 phosphorylation AlphaLISA; neocarzinostatin DNA damage 30 min before lysis | Potency, µM (top dose mostly 57.5 µM), for inactives: at the highest dose activation, most hits filed as activators | hit rate 0.19% among 320,000 | AID 485349; further: % of control where 0% means no effect; nearly all actives have a fitted effect of over 45% in size
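hTERT-immortalized A-T patient fibroblasts (F2112), 500 cells/well in OPTI-MEM, 1% FBS, got compounds for 60 min, then NCS for 30 min at 37C. Lysates were then assayed for phospho-KAP-1 by AlphaLISA (anti-pKAP1 donor, anti-KAP1 acceptor beads), 6 hr at 25C.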
TDP-43 yeast inh: rescues yeast growth from TDP-43 toxicity; TDP-43 expressing yeast growth rescue, BacTiter-Glo, 24 h; Potency, µM (doses to about 46.1 µM), for inactives: at the highest dose growth rescue (activation), actives largely listed as activators; hit rate 1.8% among 410,000; AID 652104; further: % of control where 0% means no effect; nearly all actives have a fitted effect of over 50% in size
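Cell-based yeast growth screen: TDP-43 expression induced in galactose, inoculum OD600=0.02 after raffinose pregrowth to mid-log. Read-out BacTiter-Glo luminescence at 24 hr, 30 deg C; inhibition of toxicity seen as signal increase.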
GRP78 ERSR act: ER stress response induction in glioma | hit rate 0.02% among 420,000 | Potency, µM, inactives show at the highest dose activation, usual class: activators | AID 602332 | U87-MG GRP78 promoter luciferase reporter, 16 h; further: series mostly up to about 76 µM; % of control where 0% means no effect; nearly all actives have a fitted effect of over 35% in size
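Stably transfected U87-MG glioma cells carrying a GRP78-based luciferase sensor; 16 h compound incubation. Luminescence end-point read 10 min after Bright-Glo addition at room temperature.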
aSyn yeast inh: rescues yeast growth from alpha-synuclein toxicity; Yeast expressing alpha-synuclein, growth rescue, BacTiter-Glo, 24 h; Potency, µM (titrated, usually from 46.1 µM), without a hit: at the top dose growth rescue (activation), most hits filed as activators; hit rate 0.14% among 370,000; AID 652106; further: % of control where 0% means no effect; nearly all actives have a fitted effect of over 65% in size
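Galactose-induced alpha-syn yeast (OD600=0.02, raffinose-pregrown) + pinned cpd, 24 hr, 30 deg C; growth by BacTiter-Glo luminescence. Growth restoration scores as activation.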
Active calls of the source: *; i = inactive; ? = inconclusive; . = not tested or not shown; [ ] = dose if it differs, or a comment. Sampled rows, rich in hits. Any-hit rate of the full collection: about 2.1%. The call rests on the fitted dose curve; in most records, active means well fitted curve in the direction sought with a large enough effect; inconclusive means small, poorly fitted or top-dose-only effect, or another doubt; inactive means no such curve, though single readings can be large; an effect the other way counts as inactive or inconclusive. Potency means the concentration at half of the fitted maximal effect.

SMILES	Abeta rescue	Mito fusion yeast	A-T KAP1 phos	TDP-43 yeast inh	GRP78 ERSR act	aSyn yeast inh
CCN1CCN(CC(=O)n2c3c(c4ccccc42)CC(C)CC3)CC1 (stereo unspecified)	i	-5.1%	2.1%	-10.7%	-6.1%	-5.4%
CCC(=O)c1ccc(OCc2ccccc2)c(OC)c1	i	28.6%	8.4%	11.2µM*	6.7%	10.0%
COc1cccc(C2=CC(c3ccc(C)cc3)n3ncnc3N2)c1 (stereo unspecified)	.	-20.7%	6.6%	.	.	.
Cc1ccc(-c2onc(C)c2C)cc1S(=O)(=O)NCc1cccs1	i	.	.	15.8µM*	-3.4%	.
Clc1cccc(NCc2nnc(SCc3ccccc3Cl)o2)c1	i	?	2.6%	12.6µM*	-1.3%	20µM*
O=C(O/N=C(\c1ccccc1)c1ccncc1)c1ccccc1Cl	i	1.7%	4.3%	3.98µM*	-1.2%	?
CCC(C)Nc1nc(-c2c[nH]c3ccccc23)cs1 (stereo unspecified)	i	-7.0%	35.5µM*	4.3%	-0.6%	0.1%
COc1cccc(CN(C)C(=O)c2ccc(N3CCCC3)c([N+](=O)[O-])c2)c1	i	4.2%	-2.0%	20µM*	-1.5%	-0.7%
COC(=O)[C@]12CCCCC=C1N(Cc1ccc(Cl)cc1Cl)C(=O)[C@H](CC(=O)N1CCCCC1)C2	i	.	.	?	.	11.1%
CC(=O)c1cnc2cc(-c3ccc(Cl)cc3)nn2c1C	i	1.4%	.	-8.4%	5.5%	2.0%
CC(=O)Nc1nnc(-c2ccc3c(c2)CCCC3)o1	i	-13.5%	2.6%	31.6µM*	-5.5%	-9.8%
Cc1ccc(Nc2ccc(C(N)=O)cc2[N+](=O)[O-])cc1C	i	?	25.1µM*	20.9%	0.2%	-4.5%
CCn1c(-c2cccc(OC)c2)nc2cc(NC(C)=O)cc(C(=O)N(C)CC3COCCO3)c21 (stereo unspecified)	.	.	.	.	-5.3%	.
Cc1ccc(-n2c(=O)c3c(cnn3C)n(CC(=O)Nc3cccc(Cl)c3)c2=O)cc1	i	.	.	16.6%	-0.2%	.
CCCCc1ccc(NC(=O)C(C)CC)cc1 (stereo unspecified)	i	-10.3%	-7.1%	11.2µM*	-1.1%	-12.8%
CN(C1CCCCC1)S(=O)(=O)c1cccc(C(=O)Nc2ccccn2)c1	i	-7.1%	9.9%	17.8µM*	3.6%	6.5%
CC(C)=NOC(=O)c1ccc(-c2ccccc2)cc1	i	?	1.7%	22.4µM*	0.5%	-8.4%
OC(c1ccc2c(c1)CN(Cc1cccn1-c1cccnc1)CCO2)C1CCCCC1 (stereo unspecified)	.	.	.	.	7.8%	.
CC(=O)N1N=C(c2ccc(Br)cc2)CC1c1ccc(Br)cc1 (stereo unspecified)	i	.	.	5.8%	3.7%	8.8%
Cc1cccc(OCCCSc2nc3ccccc3[nH]2)c1	i	1.9%	2.7%	20µM*	-4.7%	-16.2%
COc1ccccc1NC(=S)N1CC(C)(C)C1=O	i	-5.6%	5.62µM*	?	-6.6%	5.8%
COc1ccc(-n2c(CNC(=O)c3ccccc3C(F)(F)F)nnc2SC)cc1	.	.	.	.	-0.2%	.
CCOC(=O)CSc1nc2c(sc(=S)n2-c2ccc(CC)cc2)c(=O)[nH]1	i	11.1%	-1.6%	-12.7%	39.8µM*	5.0%
COc1cc2c(cc1OC)C(=O)OC2	.	.	.	.	-2.0%	.
CCC(C)NC(=O)CSc1c2c(nc3cc(Cl)ccc13)CCCC2 (stereo unspecified)	i	.	.	0.0%	-3.1%	.
SMILES	Abeta rescue	Mito fusion yeast	A-T KAP1 phos	TDP-43 yeast inh	GRP78 ERSR act	aSyn yeast inh
COC(=O)c1ccccc1NC(=O)CCC(=O)N1CC(C)Oc2ccc(C)cc21 (stereo unspecified)	i	1.1%	30.1%	17.8µM*	-5.5%	3.5%
OC1Cc2ccccc2C1Nc1cccc(C(F)(F)F)c1 (stereo unspecified)	i	.	.	12.6µM*	-0.9%	?
COC(=O)c1ccccc1NC(=O)CCS(=O)(=O)c1nc(-c2ccc3c(c2)OCO3)cc(C(F)(F)F)n1	i	.	.	0.0%	20.2%	.
Cc1cnc(-n2ncc(C(=O)NCCc3cccnc3)c2C)nc1-c1cccs1	.	.	.	.	-3.3%	.
COC(=O)C1=C(C)Nc2nc(-c3ccccc3)nn2C1c1ccc(C)o1 (stereo unspecified)	11.2µM*	8.4%	8.8%	0.0%	4.2%	-12.1%
CC(=O)O[C@@H]1C(=O)O[C@H]2[C@@H]1OC(=O)[C@@H]2OC(C)=O	.	.	.	.	-5.3%	.
COc1ccc(CN2CCOc3ccc(CN4CCC(Oc5cccnc5)CC4)cc3C2)c(F)c1	.	.	.	.	-0.9%	.
Cc1ccc(NC(=O)N2CCc3c([nH]c4ccccc34)C2c2ccccc2F)c(Cl)c1 (stereo unspecified)	i	.	.	?	-3.0%	.
CN(C(=O)Cn1cnc2onc(-c3ccc(F)cc3)c2c1=O)c1ccccc1Cl	i	.	.	6.7%	-2.1%	?
O=[N+]([O-])c1ccc(O)c(/C=N/Nc2nc3ccccc3[nH]2)c1	i	-3.2%	4.2%	18.9%	-2.0%	5.2%
CC(C)(C)n1ncc2c(=O)n(Cc3ccc(C#N)cc3F)cnc21	.	.	.	.	-4.0%	.
O=S(=O)(c1ccc(N2CCC(c3ccc(Cl)cc3)=N2)cc1)N(CCO)CCO	i	-10.1%	31.6µM*	9.1%	-0.9%	-1.3%
Cc1ccc(-c2cc(C(=O)NCCCN3CCOCC3)c3ccccc3n2)cc1C	i	6.31µM*	0.3%	1.6%	1.6%	-6.3%
O=C1/C(=C/c2ccc(O)c(O)c2)Oc2ccccc21	.	.	.	.	9.3%	.
O=C(CSC1=NNC(c2ccccn2)S1)Nc1cccc(Cl)c1 (stereo unspecified)	15.8µM*	0.5%	-2.3%	?	1.5%	8.91µM*
c1ccc(C(Cc2nc(-c3ccncc3)no2)c2ccccc2)cc1	i	1.0%	7.0%	35.5µM*	-1.5%	0.7%
CCCCc1ccc(NC(=O)N[C@@H](C)C(=O)O)cc1	i	0.5%	-23.1%	1.0%	-0.7%	-8.3%
CCN(CC)c1ccc2cc(-c3nc(-c4ccc(OC)cc4)cs3)c(=O)oc2c1	i	-0.8%	25.1µM*	-12.0%	-3.7%	-1.1%
CN(C)CCCNS(=O)(=O)c1ccc(N2CCC(c3ccc(Cl)cc3)=N2)cc1	.	-6.7%	?	.	.	.
Cc1ccccc1CN1CCc2nnc(C(C)NC(=O)C3CCN(C)CC3)n2CC1 (stereo unspecified)	.	.	.	.	-4.8%	.
CCCCCC(=O)NNC(=S)NC(=O)c1ccccc1[N+](=O)[O-]	?	-8.9%	0.8%	?	-0.2%	16.4%
N/C(=N\OC(=O)c1ccccc1Cl)c1ccccc1	i	2.0%	13.5%	?	-1.7%	-21.1%

Bioassay records deposited in PubChem BioAssay by National Center for Advancing Translational Sciences (NCATS).
